Reference: PubChem BioAssay (Tox21)
Where “and” joins values, the source holds several entries; their conditions need not be identical. Equal entries are not always repeated. Inconclusive results are not listed. More than one record can exist for a structure, and the calls need not agree. Calls of active or inactive are those of the source. Unless noted, calls follow the shape of the dose curve; as a rule, active = well fitted curve in the direction sought with a large enough effect in the repeat runs; inconclusive = weak or mixed curves; inactive = no such curve, though single readings can be large; an effect the other way counts as inactive or inconclusive.

Key:
[1] = qHTS assay for small molecule agonists of the p53 signaling pathway (AID 651631; calls by dose curve; also: nearly all actives have a fitted effect of over 15% in size; also: potency is read from the fitted curve at half-maximal effect)
Outline: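 Read-out is beta-lactamase FRET fluorescence measured 2 h after substrate addition at room temperature, in HCT-116 cells with a p53 response element-driven reporter exposed to compounds for 16 h at 37 °C.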

[2] = qHTS assay for small molecule agonists of the p53 signaling pathway - cell viability (AID 651633; calls by dose curve;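 also: p53RE-bla HCT reporter cells with a stable beta-lactamase p53 reporter; series mostly up to about 83 µM; nearly all actives have a fitted effect of over 30% in size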)
Outline: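 p53RE-bla cells, seeded at 4,000 per well and rested 5 h at 37 C/5% CO2, received compounds in DMSO for 16 h at 37 C. CellTiter-Glo was then added, and luminescence was read after 30 min at room temperature to gauge cytotoxicity.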

[3] = qHTS assay for small molecule disruptors of the mitochondrial membrane potential - cell viability (AID 720634; calls by dose curve; also: nearly all actives have a fitted effect of over 20% in size; also: potency is read from the fitted curve at half-maximal effect)
Outline: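 Same-well counter-screen: following the MMP dye addition, CellTiter-Glo was added to 1 hr compound-treated HepG2 cells and luminescence read after 30 min at room temperature.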

[4] = qHTS assay to test for compound auto fluorescence at 590 nm (red) in HepG2 cells (AID 720674)
Outline: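 Compound auto-fluorescence is scored relative to Rose Bengal sodium, measured at 540/590 nm in live HepG2 cultures after 1 hr compound contact (37 C, 5% CO2).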

[5] = qHTS assay to test for compound auto fluorescence at 535 nm (green) in HepG2 cells (AID 720675)
[6] = qHTS assay to test for compound auto fluorescence at 460 nm (blue) in HEK293 cells (AID 720678)
Outline: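 HEK293, 2,000 cells/well, 10% dialyzed FBS; attach 4-5 hr 37C; pin compound or DMSO; o/n 37C/5% CO2; fluorescence 405/460 nm; triamterene-equivalent units.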

[7] = qHTS assay to test for compound auto fluorescence at 590 nm (red) in HEK293 cells (AID 720679)
Outline: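 Intensity at 540nm excitation and 590nm emission is reported as Rose Bengal sodium-equivalent autofluorescence. Measurements followed overnight exposure (37C, 5% CO2) of HEK293 cells, 2,000 per well, to 23 nL compound.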

[8] = qHTS assay to test for compound auto fluorescence at 535 nm (green) in HEK293 cells (AID 720680)
[9] = qHTS assay to test for compound auto fluorescence at 460 nm (blue) in HEK293 cell free culture (AID 720681)
Outline: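 Test compounds were pinned into cell-free culture medium (DMEM with 10% FBS) and fluorescence was read directly at Ex/Em 405/460 nm. Signals were expressed as fluorescence equivalents of triamterene, with DMSO vehicle as control.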

[10] = qHTS assay to test for compound auto fluorescence at 535 nm (green) in HEK293 cell free culture (AID 720682)
Outline: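 Fluorescein serves as the green reference fluorophore; each compound's intrinsic emission at 535 nm (excitation 485 nm) is reported as an equivalent amount of that dye, measured in serum-containing DMEM without cells.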

[11] = qHTS assay to test for compound auto fluorescence at 590 nm (red) in HEK293 cell free culture (AID 720683)
Outline: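 Tox21 10K library compounds were pinned into cell-free DMEM with 10% FBS and fluorescence was read at excitation 540 nm. Activity is expressed as Rose Bengal sodium equivalency.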

[12] = qHTS assay to test for compound auto fluorescence at 590 nm (red) in HepG2 cell free culture (AID 720684)
Outline: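 Readout: intrinsic compound fluorescence at 590 nm emission after 540 nm excitation, scaled to Rose Bengal sodium. Matrix was cell-free MEM with 10% FBS; DMSO vehicle wells served as control.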

[13] = qHTS assay to test for compound auto fluorescence at 460 nm (blue) in HepG2 cell free culture (AID 720685)
Outline: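 Cell-free plates of MEM plus 10% FBS received 23 nL compound or DMSO vehicle; blue-channel (405/460 nm) intensity scored against triamterene as reference fluorophore.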

[14] = qHTS assay to test for compound auto fluorescence at 535 nm (green) in HepG2 cell free culture (AID 720686)
[15] = qHTS assay to test for compound auto fluorescence at 460 nm (blue) in HepG2 cells (AID 720687)
Outline: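 Cells (2,000/well in MEM with 10% FBS) attached overnight at 37 C, then were exposed to compound or DMSO for 1 hr at 37 C, 5% CO2. Fluorescence read at Ex/Em 405/460 nm, expressed as triamterene-equivalent signal.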

[16] = qHTS assay for small molecules that induce genotoxicity in human embryonic kidney cells expressing luciferase-tagged ATAD5 (AID 651632); also: nearly all actives have a fitted effect of over 15% in size
Outline: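 Test compounds were delivered by pin tool onto HEK293T reporter cells (2,000/well) expressing ATAD5 fused to luciferase. After 16 hr at 37C, 5% CO2, Amplite was added for 30 min at room temperature and luminescence was measured.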

[17] = qHTS assay for small molecules that induce genotoxicity in human embryonic kidney cells expressing luciferase-tagged ATAD5 - cell viability (AID 651634; calls by dose curve; also: nearly all actives have a fitted effect of over 25% in size)
Outline: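 Quantitative high-throughput format. HEK293T cells expressing ATAD5 fused to luciferase were plated at 2,000 cells/well and treated 15.5 hr with compound versus DMSO. Viability was determined by fluorescent live-cell protease substrate, 30 min at 37C.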

[18] = qHTS assay for small molecule disruptors of the mitochondrial membrane potential (AID 720635); also: potency is read from the fitted curve at half-maximal effect
Outline: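 HepG2 cells (2,000/well) attached overnight at 37C, then took compound for 1 hr at 37C, 5% CO2. Mito-MPS dye was added for 30 min; fluorescence was read at 490/535 nm (monomers) and 540/590 nm (aggregates).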

[19] = molecular target: Glucocorticoid receptor (Homo sapiens) (UniProt P04150); assay: qHTS assay to identify small molecule agonists of the glucocorticoid receptor (GR) signaling pathway (AID 720691; active = well fitted activation curve with a large enough effect in the signal ratio in the repeat runs, not every such curve was filed as active; the % refers to the signal ratio)
Glucocorticoid receptor (Homo sapiens), sequence (P04150 whole entry, looked up): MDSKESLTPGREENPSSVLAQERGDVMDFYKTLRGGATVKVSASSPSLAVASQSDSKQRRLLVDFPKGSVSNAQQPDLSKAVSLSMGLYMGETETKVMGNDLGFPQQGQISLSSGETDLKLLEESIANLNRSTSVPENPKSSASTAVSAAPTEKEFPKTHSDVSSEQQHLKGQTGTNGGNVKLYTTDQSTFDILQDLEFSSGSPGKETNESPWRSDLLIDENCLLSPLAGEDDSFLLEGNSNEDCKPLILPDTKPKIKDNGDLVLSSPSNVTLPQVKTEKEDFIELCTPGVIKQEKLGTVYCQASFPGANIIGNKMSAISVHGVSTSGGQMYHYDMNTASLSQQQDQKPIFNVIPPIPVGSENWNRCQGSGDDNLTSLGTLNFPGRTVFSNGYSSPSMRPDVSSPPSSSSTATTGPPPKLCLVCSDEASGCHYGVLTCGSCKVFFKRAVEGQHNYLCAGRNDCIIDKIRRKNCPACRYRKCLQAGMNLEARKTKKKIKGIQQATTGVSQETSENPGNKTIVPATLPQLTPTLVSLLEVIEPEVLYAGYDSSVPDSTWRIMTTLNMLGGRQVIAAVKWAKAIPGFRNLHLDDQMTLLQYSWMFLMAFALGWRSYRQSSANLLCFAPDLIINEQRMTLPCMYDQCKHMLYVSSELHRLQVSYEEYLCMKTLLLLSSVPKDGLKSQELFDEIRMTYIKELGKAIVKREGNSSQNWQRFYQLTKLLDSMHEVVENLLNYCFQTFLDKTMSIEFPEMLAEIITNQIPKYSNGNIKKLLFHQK
Outline: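 A HeLa cervical cancer line expressing GR and a glucocorticoid response element-driven beta-lactamase gene is treated with compounds for 18 h; LiveBLAzer B/G FRET substrate is then applied and fluorescence read.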

[20] = molecular target: Glucocorticoid receptor (Homo sapiens) (UniProt P04150); assay: qHTS assay to identify small molecule antagonists of the glucocorticoid receptor (GR) signaling pathway (AID 720692; active = well fitted inhibition curve with a large enough effect in the signal ratio in the repeat runs, not every such curve was filed as active; the % refers to the signal ratio; also: potency is read from the fitted curve at half-maximal effect)
Outline: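 GRE-bla HeLa line, dex-stimulated (5 nM final). Compound exposure 18 h, 37 C. Beta-lactamase FRET read after 2 h RT substrate.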

Measured: Potency

Nc1cccc2ccccc12
not listed: [16] | [17] | [18] | [19] | [20]
inactive: all other assays above

C[C@H]1[C@@H]2Cc3ccc(O)cc3[C@@]1(C)CCN2C
not listed: [1] | [13]
inactive: all other assays above

O=[N+]([O-])/C=C/c1ccccc1
62.1 µM (active) and inactive: [3]
active: [1] 2.47 µM and 2.43 µM | [20] 15.7 µM and 17.4 µM
not listed: [2] | [13] | [16] | [17] | [18] | [19]
inactive: all other assays above

O=S(=O)(c1ccccc1)c1ccccc1
not listed: [1] | [18] | [19] | [20]
inactive: all other assays above

c1ccc2sc(SNC3CCCCC3)nc2c1
active: [18] 67.8 µM and 54.5 µM
not listed: [1]
inactive: all other assays above

C=CCSSCC=C
not listed: [1] | [19] | [20]
inactive: all other assays above

C=CC(C)(CCC=C(C)C)OC(=O)c1ccccc1N (centres undefined)
not listed: [16] | [17] | [18] | [20]
inactive: all other assays above

O=CC=O
not listed: [1]
inactive: all other assays above
